These results are taken from PubChem BioAssay (NCATS).

A short description of assay [1]: Quantitative High-Throughput drug screen in 47 multiple myeloma cell lines against the NCATS MIPE library collection: OCIMY1_PLB cell viability assay (AID 1918979). Note: nearly all actives have a fitted effect of over 35% in size. Note: potency is the fitted concentration of half-maximal effect. Put shortly: (§1)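 500 cells/well per myeloma line exposed to pinned MIPE 4.0 compounds for 48 h at 37 °C, 5% CO2. Viability read as ATP by CellTiter-Glo luminescence, normalised to DMSO-only (100%) and media-only (0%) wells.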

Assay [2] is described as follows: Quantitative High-Throughput drug screen in 47 multiple myeloma cell lines against the NCATS MIPE library collection: LP1_DSMZ cell viability assay (AID 1918982). Note: nearly all actives have a fitted effect of over 35% in size. Note: potency is the fitted concentration of half-maximal effect. A digest of the protocol: as §1
Assay [3] in a line: Quantitative High-Throughput drug screen in 47 multiple myeloma cell lines against the NCATS MIPE library collection: KMS28PE_JCRB cell viability assay (AID 1918983). Note: nearly all actives have a fitted effect of over 35% in size. Note: potency is the fitted concentration of half-maximal effect. A digest of the protocol: as §1
Assay [4] in a line: Quantitative High-Throughput drug screen in 47 multiple myeloma cell lines against the NCATS MIPE library collection: L363_DSMZ cell viability assay (AID 1918984). Note: nearly all actives have a fitted effect of over 40% in size. Note: potency is the fitted concentration of half-maximal effect. Put shortly: as §1
The nature of assay [5]: Quantitative High-Throughput drug screen in 47 multiple myeloma cell lines against the NCATS MIPE library collection: OPM1_PLB cell viability assay (AID 1918989). Note: nearly all actives have a fitted effect of over 40% in size. Note: potency is the fitted concentration of half-maximal effect. Put shortly:
as §1

A short description of assay [6]: Quantitative High-Throughput drug screen in 47 multiple myeloma cell lines against the NCATS MIPE library collection: MM1R_ATCC cell viability assay (AID 1918981). Note: nearly all actives have a fitted effect of over 35% in size. Put shortly: as §1
A short description of assay [7]: Quantitative High-Throughput drug screen in 47 multiple myeloma cell lines against the NCATS MIPE library collection: OCIMY5_PLB cell viability assay (AID 1918988). Note: potency is the fitted concentration of half-maximal effect; nearly all actives have a fitted effect of over 65% in size. Put shortly: as §1
Assay [8] in a line: Quantitative High-Throughput drug screen in 47 multiple myeloma cell lines against the NCATS MIPE library collection: OCIMY7_PLB cell viability assay (AID 1918987). Note: nearly all actives have a fitted effect of over 65% in size. Note: potency is the fitted concentration of half-maximal effect. The conditions noted are these: OCI-MY7 myeloma viability, CellTiter-Glo ATP, 48 h; viability (% of DMSO): at 45.8 µM (top of the series). A digest of the protocol:
as §1

Assay [9] in a line: Quantitative High-Throughput drug screen in 47 multiple myeloma cell lines against the NCATS MIPE library collection: KMS34_JCRB cell viability assay (AID 1918985). Note: nearly all actives have a fitted effect of over 40% in size. Note: potency is the fitted concentration of half-maximal effect. A digest of the protocol: as §1

Records with an inconclusive call do not appear. Calls of active or inactive are those of the source. Calls come from the whole dose curve; as a rule, active = well fitted cell-killing curve with a large enough effect; inconclusive = small, poorly fitted or top-dose-only effect, or effect the other way; inactive = no such curve, though single readings can be large or run the other way.

As to `NC(=O)c1cccc2[nH]c(-c3ccc([C@H]4CCCN4)cc3F)nc12`, the Potency entry in [1], in assay [2] and in [3] was “inactive” throughout. Besides, the Potency in assay [4] and in [5] was 14.8 µM (active) in each case.

Regarding `NC1CCC(Nc2nc(Nc3ccc(C(=O)N4CCCCC4)cc3)c3ncn(-c4cccc(F)c4)c3n2)CC1` (stereo not drawn), the Potency result in [1], in assay [6], in [4] and in assay [5] was “inactive” in each case.

In the case of `COc1ccc2cc(-c3nc(-c4ccc(S(C)=O)cc4)[nH]c3-c3ccncc3)ccc2c1` (stereo not drawn), the Potency result in assay [1] and in assay [3] was “inactive” throughout. In addition, the Potency in assay [7] is 14.8 µM (active); in assay [5], 20.9 µM (active).

With `NC1=N[C@@]2(c3cc(NC(=O)c4ccc(F)cn4)ccc3F)COC[C@@H]2CS1`, the Potency entry in assay [1] and in assay [3] was “inactive” in each case. Besides, the values for the Potency in assay [4], in assay [7] and in assay [5] were 0.418 µM (active), 23.5 µM (active) and 16.6 µM (active), respectively.

Consider `CCCCCCCCCCCC1=C(O)C(=O)C=C(O)C1=O`, for which, in assay [1], the Potency result is “inactive”. Also, the Potency is 0.469 µM (active) in [4], 10.5 µM (active) in [8] and 3.72 µM (active) in [5].

With `CS(=O)c1ccc(-c2nc(-c3ccc(F)cc3)c(-c3ccncc3)[nH]2)cc1` (stereo not drawn), the Potency result in assay [1] and in [3] was “inactive” throughout. In addition, the Potency in [4] was 24.1 µM (active); in [8], 9.59 µM (active); in assay [7], 19.1 µM (active); in [5], 48.1 µM (active).

Consider `CC(C)C(C)C=CC(C)C1CCC2C3=CC=C4CC(O)CCC4(C)C3CCC21C` (stereo not drawn), for which the Potency result in [1], in [2], in [4], in assay [9] and in assay [5] was “inactive” throughout. Further, the Potency is 16.6 µM (active) in [3] and 23.5 µM (active) in [7].

In the case of `CN1CCN(CCOc2cc(OC3CCOCC3)c3c(Nc4c(Cl)ccc5c4OCO5)ncnc3c2)CC1`, the Potency result in assay [1] was “inactive”. Further, the Potency in assay [4] is 14.8 µM (active); in assay [8], 18.7 µM (active); in assay [5], 20.9 µM (active).

For `COc1ccc2c(Oc3ccc(NC(=O)c4c(C)n(CC(C)(C)O)n(-c5ccccc5)c4=O)nc3)ccnc2c1`, the Potency result in assay [1], in assay [6], in assay [9] and in assay [5] was “inactive” in each case.

For the compound `COCCOC(=O)C1=C(C)NC2=C(C(=O)CC(c3ccccc3OC)C2)C1c1cccc(O)c1` (stereo not drawn), in assay [1], the Potency entry was “inactive”. For the same compound, the Potency in assay [3] was 5.9 µM (active); in assay [4], 0.001 µM (active); in assay [8], 2.64 µM (active); in [7], 8.33 µM (active); in assay [5], 6.62 µM (active).

Turning to `Cc1ccccc1C(C(=O)NC1CCCCC1)N(C(=O)Cn1ccnc1C)c1cccc(F)c1` (stereo not drawn), the Potency result in assay [1] and in assay [5] was “inactive” each time. Also, the Potency in assay [2] is 13.2 µM (active); in assay [9] it was 20.9 µM (active); in assay [7] it was 23.5 µM (active).

Turning to `CC(C)(C)Cn1c(N)nc2ccc(-c3[nH]c(C(C)(C)C)nc3-c3ccc(F)cc3)nc21`, the Potency in assay [1] is 16.6 µM (active); in assay [3], 23.5 µM (active); in [8], 18.7 µM (active); in assay [7], 16.6 µM (active); in assay [5], 20.9 µM (active). Further, the Potency result in assay [4] was “inactive”.

`Cc1c[nH]c(C=C2C(=O)Nc3ccccc32)c1CCC(=O)O`: the Potency result in [1] and in assay [4] was “inactive” in each case. Moreover, the Potency in assay [3] was 23.5 µM (active); in [7], 20.9 µM (active); in [5] it was 0.833 µM (active).

As to `CCC(CC)[C@H](NC(C)=O)[C@@H]1[C@H](O)[C@@H](C(=O)O)C[C@@H]1N=C(N)N`, the Potency entry in [1], in assay [3], in [4], in [9] and in assay [5] was “inactive” each time.

As for `CS(=O)(=O)N(Cc1ccco1)CC(O)Cn1c2ccccc2c2ccccc21` (stereo not drawn), the Potency entry in [1] and in [4] was “inactive” in each case. For the same compound, the results for the Potency in assay [3], in assay [9] and in assay [8] were 5.9 µM (active), 16.6 µM (active) and 13.2 µM (active), respectively.

As for `COc1cc(N2CCC(N3CCN(C)CC3)CC2)ccc1Nc1ncc(Cl)c(Nc2ccccc2S(=O)(=O)C(C)C)n1`, the Potency result in [1] is “inactive”. For the same compound, the Potency in assay [8] is 0.264 µM (active).

For the compound `Nc1ncnc2c1ncn2[C@@H]1O[C@H](CO)C[C@@H]1O`, the Potency result in [1], in [6], in [4], in assay [8] and in [5] was “inactive” throughout.

On to `COc1ccc(Cc2ccc(NC(N)=O)cc2)cc1-c1cccc(Cl)c1`, for which the Potency entry in assay [1], in assay [3], in assay [9] and in assay [5] was “inactive” in each case.

For `CC[C@H]1OC(=O)[C@H](C)[C@@H](O[C@H]2C[C@@](C)(OC)[C@@H](O)[C@H](C)O2)[C@H](C)[C@@H](O[C@@H]2O[C@H](C)C[C@H](N(C)C)[C@@H]2O)[C@](C)(O)C[C@@H](C)CN(C)[C@H](C)[C@@H](O)[C@]1(C)O`, the Potency entry in assay [1] and in assay [3] was “inactive” each time.

Take `NS(=O)(=O)c1ccc(NC2=CC(=O)c3ccccc3C2=O)cc1`: the Potency result in [1] and in assay [3] was “inactive” throughout. The Potency in assay [4] is 1.66 µM (active); in [8] it was 2.09 µM (active); in assay [5], 6.62 µM (active).

As to `CCn1c(C(=O)N(C2CC2)C2CC2)cc2c3c(ncn3C)c(Nc3cc(C)n(C)n3)nc21`, the Potency result in assay [1], in assay [6] and in [9] was “inactive” in each case. Further, the figures for the Potency in assay [8] and in assay [5] were 14.8 µM (active) and 20.9 µM (active), respectively.

As for `CC1(C)CCC[C@@]2(C)[C@@H]1CC[C@@]1(C)OC(=O)C[C@H]21`, the Potency result in assay [1], in assay [2], in assay [3], in [9] and in assay [5] was “inactive” each time.
